A short description of test [1]: A CellTox Green Cytotoxicity Assay to monitor cytotoxicity in HEK293 cells - 32 hour (AID 1224881). Also: nearly all actives have a fitted effect of over 40% in size. Also: potency is read from the fitted curve at half-maximal effect. An outline of the steps: (§1)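 Homogeneous no-lysis format: HEK293 cell suspension mixed with CellTox Green reagent, seeded, incubated 5 h at 37 C/5% CO2, then dosed by pintool with compound in DMSO.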
Test [2] in a line: A CellTox Green Cytotoxicity Assay to monitor cytotoxicity in HepG2 cells - 0 hour (AID 1224882). Also: nearly all actives have a fitted effect of over 35% in size. Also: potency is read from the fitted curve at half-maximal effect. An outline of the steps:
(§2)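 Fluorescent DNA-binding dye, 600 HepG2 cells/well, 5 h preincubation then compound in DMSO; same plates read at 0–40 h, 37 C.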

Test [3] can be described thus: A CellTox Green Cytotoxicity Assay to monitor cytotoxicity in HepG2 cells - 32 hour (AID 1224883). Also: nearly all actives have a fitted effect of over 50% in size. Also: potency is read from the fitted curve at half-maximal effect. An outline of the steps: as §2
Test [4] in a line: qHTS RealTime-Glo MT Cell Viability Assay in HepG2 cells - 16 hour (AID 1224885). Also: nearly all actives have a fitted effect of over 50% in size. Also: potency is read from the fitted curve at half-maximal effect. An outline of the steps:
(§3)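 HepG2 suspension premixed with RealTime-Glo reagents is plated at 600 cells per well and left 5 h at 37 C/5% CO2. Compounds in DMSO then go in, and bioluminescence reflecting viable cell number is recorded over 40 h.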

The nature of test [5]: qHTS RealTime-Glo MT Cell Viability Assay in HEK293 cells - 24 hour (AID 1224886). Also: nearly all actives have a fitted effect of over 50% in size. Also: potency is read from the fitted curve at half-maximal effect. An outline of the steps:
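Reads taken at 0, 8, 16, 24, 32 and 40 h from the same wells. HEK293 cells (600/well) carried RealTime-Glo reagents from seeding, with compound added after a 5 h settle at 37 C.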
A general note: Quantitative high-throughput screening tests each substance at several concentrations.

A short description of test [6]: qHTS RealTime-Glo MT Cell Viability Assay in HEK293 cells - 8 hour (AID 1224887). Also: nearly all actives have a fitted effect of over 50% in size. Also: potency is read from the fitted curve at half-maximal effect. An outline of the steps: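 Measured as luminescence from the same continuously cultured HEK293 wells at successive time points (0, 8, 16, 24, 32, 40 h) after compound addition. Reagent present from seeding; dosing at 5 h; incubation 37 C.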
A short description of test [7]: A CellTox Green Cytotoxicity Assay to monitor cytotoxicity in HEK293 cells - 16 hour (AID 1224888). Also: nearly all actives have a fitted effect of over 35% in size. Also: potency is read from the fitted curve at half-maximal effect. An outline of the steps: as §1
The nature of test [8]: qHTS RealTime-Glo MT Cell Viability Assay in HepG2 cells - 0 hour (AID 1224889). Also: nearly all actives have a fitted effect of over 50% in size. An outline of the steps:
as §3

Test [9] in a line: A CellTox Green Cytotoxicity Assay to monitor cytotoxicity in HepG2 cells - 8 hour (AID 1224890). Also: nearly all actives have a fitted effect of over 45% in size. Also: potency is read from the fitted curve at half-maximal effect. An outline of the steps:
as §2

Test [10] in a line: A CellTox Green Cytotoxicity Assay to monitor cytotoxicity in HEK293 cells - 8 hour (AID 1224884). Also: nearly all actives have a fitted effect of over 35% in size. An outline of the steps:
as §1

Each structure is given as a SMILES string. “And” between values parts separate entries of the source, which are not always exact repeats. Equal entries are not always repeated. Records with an inconclusive call do not appear. Where a structure was tested more than once in an assay, its records may differ in their call. The source made the active and inactive calls. Calls follow the shape of the dose curve; as a rule, active = well fitted curve in the direction sought with a large enough effect in the repeat runs; inconclusive = weak or mixed curves; inactive = no such curve, though single readings can be large; an effect the other way counts as inactive or inconclusive.

Regarding `[Cl-].[Cl-].[Cl-].[Fe+3]`, the Potency entry in test [1], in test [2], in test [3], in test [4], in [5] and in test [6] was “inactive” in each case. For the same molecule, the Potency result in test [7], in test [8] and in test [9] was “inactive” in each case.
On to `NN=C(N)N`, for which the Potency entry in test [1], in test [2], in test [3], in [5], in [6] and in [7] was “inactive” throughout. Moreover, the Potency result in test [8] and in [9] was “inactive” each time.
For `CCOP(=S)(OCC)SCSC(C)(C)C`, the Potency result in [1], in [2], in [3], in [4], in test [5] and in test [6] was “inactive” in each case. For the same molecule, the Potency result in test [7], in test [8] and in test [9] was “inactive” throughout.
Take `CCC[CH2][Sn]([Cl])([Cl])[CH2]CCC`: the Potency in test [1] was 442 nM (active) and 1.38 µM (active); in test [3], 351 nM (active) and 490 nM (active); in test [4], 701 nM (active) and 616 nM (active); in test [5], 111 nM (active) and 138 nM (active); in [6], 111 nM (active); in test [7], 786 nM (active) and 24.5 µM (active). Besides, the Potency in test [9] was 14 µM (active) and 13.8 µM (active). The Potency result in test [2] and in test [8] was “inactive” each time.
On to `COP(=S)(OC)Oc1ccc(Sc2ccc(OP(=S)(OC)OC)cc2)cc1`, for which the Potency result in [1], in [2], in test [3], in test [4], in test [5] and in test [6] was “inactive” throughout. Moreover, the Potency entry in test [7], in test [8] and in [9] was “inactive” each time.
`c1ccc(C2CO2)cc1` (stereo not given): the Potency entry in [1], in test [2], in test [3], in [4], in test [5] and in test [6] was “inactive” each time. In addition, the Potency result in test [7], in test [8] and in [9] was “inactive” in each case.
In the case of `CC1CC(=O)O1` (stereo not given), the Potency result in test [1], in test [2], in [3], in test [5], in test [6] and in [7] was “inactive” each time. Further, the Potency entry in test [8] and in [9] was “inactive” in each case.
Consider `COc1ccc(O)c(C(C)(C)C)c1`, for which the Potency result in [1], in [2], in [10], in test [4], in test [5] and in [6] was “inactive” each time. Moreover, the Potency entry in test [7], in test [8] and in [9] was “inactive” each time.
In the case of `CC(C)(O)C(=O)Nc1ccc([N+](=O)[O-])c(C(F)(F)F)c1`, the Potency entry in test [2], in [3], in [10], in test [4], in test [7] and in test [8] was “inactive” throughout. The Potency result in [9] is “inactive”. In addition, the Potency in [5] was 25.1 µM (active) and 17.9 µM (active); in [6], 25100 nM (active).
With `c1ccc2c(c1)Nc1ccccc1S2`, the Potency entry in test [1], in [2], in test [3], in test [4], in [7] and in test [8] was “inactive” in each case. The Potency entry in [9] was “inactive”. The Potency in test [5] was 11 µM (active) and 10.7 µM (active); in test [6], 13.8 µM (active) and 10.7 µM (active).
Consider `CCNc1nc(Cl)nc(NC(C)(C)C#N)n1`, for which the Potency result in test [2], in test [3], in [10], in [4], in test [5] and in [6] was “inactive” in each case. The Potency result in test [7], in test [8] and in test [9] was “inactive” each time.
Consider `Cc1ccc(N=CN(C)C=Nc2ccc(C)cc2C)c(C)c1`, for which the Potency result in test [1], in test [2], in [10], in [6], in [7] and in [8] was “inactive” throughout. In test [9], the Potency result was “inactive”. Moreover, the Potency in test [3] was 43.6 µM (active) and inactive; in test [5] it was 39.1 µM (active) and 38.9 µM (active) and inactive.
With `C=CC(=O)OCC(CC)(COC(=O)C=C)COC(=O)C=C`, the Potency in test [1] was 5.64 µM (active) and 11 µM (active); in test [3], 14.2 µM (active); in test [5] it was 4 µM (active) and 11 µM (active); in test [6], 28.3 µM (active) and 21.9 µM (active). Also, the Potency result in [2], in test [7], in test [8] and in test [9] was “inactive” in each case.
Take `CCC/C=N/O`: the Potency entry in test [1], in [2], in test [3], in test [4], in [5] and in [6] was “inactive” throughout. In addition, the Potency result in [7], in test [8] and in test [9] was “inactive” in each case.
With `N#Cc1c(Cl)c(Cl)c(Cl)c(C#N)c1Cl`, the Potency in [1] is 7.61 µM (active) and 6.16 µM (active); in test [3] it was 21.5 µM (active) and 3.47 µM (active); in test [4], 21.5 µM (active) and 6.16 µM (active); in [5], 2.15 µM (active) and 1.23 µM (active); in test [6], 12.1 µM (active) and 17.4 µM (active); in test [7], 12.1 µM (active) and 8.71 µM (active). Further, the Potency in test [9] is 48 µM (active) and 13.8 µM (active). Moreover, the Potency result in test [2] and in test [8] was “inactive” each time.
Turning to `CC(C)COC(=O)c1ccccc1C(=O)OCC(C)C`, the Potency result in test [1], in test [2], in test [3], in test [4], in test [5] and in test [6] was “inactive” throughout. Further, the Potency result in test [7], in test [8] and in test [9] was “inactive” in each case.
For `CCCCC(C#N)(Cn1cncn1)c1ccc(Cl)cc1` (stereo not given), the Potency entry in [1], in [2], in test [10], in [5], in test [6] and in test [7] was “inactive” each time. The Potency result in [8] and in test [9] was “inactive” each time.
Take `CC(C)Nc1nc(Cl)nc(NC(C)C)n1`: the Potency result in test [1], in [2], in test [3], in test [4], in test [5] and in [6] was “inactive” in each case. Further, the Potency result in test [7], in test [8] and in test [9] was “inactive” throughout.
Turning to `CCCCCCCCCCCCCl`, the Potency result in test [1] was “inactive and 19.5 µM (active)”; in [2], “inactive and 19.5 µM (active)”; in [3] it was “inactive and 12.3 µM (active)”; in test [9] it was “inactive and 12.3 µM (active)”. In addition, the Potency entry in [4], in [5], in test [6] and in [8] was “inactive” each time.
On to `Nc1ccc([N+](=O)[O-])cc1N`, for which the Potency result in [1], in test [2], in test [3], in test [10], in test [5] and in test [6] was “inactive” in each case. Besides, the Potency entry in test [7], in test [8] and in [9] was “inactive” each time.

(Values after PubChem BioAssay (Tox21).)
